# The supplement of paper PMC8728848
# Only a selection was taken, and the strongest signals are over-represented in it overall.
# B1: PNA (Arachis hypogaea), P02872 (protein)
# chain: MKPFCVFLTFFLLLAASSKKVDSAETVSFNFNSFSEGNPAINFQGDVTVLSNGNIQLTNLNKVNSVGRVLYAMPVRIWSSATGNVASFLTSFSFEMKDIKDYDPADGIIFFIAPEDTQIPAGSIGGGTLGVSDTKGAGHFVGVEFDTYSNSEYNDPPTDHVGIDVNSVDSVKTVPWNSVSGAVVKVTVIYDSSTKTLSVAVTNDNGDITTIAQVVDLKAKLPERVKFGFSASGSLGGRQIHLIRSWSFTSTLITTTRRSIDNNEKKIMNMASA
# What was measured:
# Assay in all cases: glycan array binding signal (z-score within array); higher = stronger binding
# Conditions in all cases: glycan notation: IUPAC condensed, linker removed
# [1] = target: Fuc(a1-2)Gal(b1-3)[Fuc(a1-4)]GlcNAc(b1-3)[Gal(b1-4)GlcNAc(b1-6)]Gal(b1-4)Glc
# In short: (§1)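 Glycan array data were curated from 3228 arrays in the Consortium for Functional Glycomics database and kept only where the protein sequence was available. Glycan names were converted to IUPAC-condensed notation, and columns mapping to the same glycan were averaged. The binding signal is a within-array Z-score, averaged across arrays of the same protein sequence at different concentrations or buffers and across linkers. Negative Z-scores can be read as non-binding.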
# [2] = target: Fuc(a1-2)Gal(b1-4)GlcNAc(b1-2)Man(a1-3)[Fuc(a1-2)Gal(b1-4)GlcNAc(b1-2)Man(a1-6)]Man(b1-4)GlcNAc(b1-4)GlcNAc
# In short: as §1
# [3] = target: Fuc(a1-2)Gal(b1-4)GlcNAc(b1-3)Gal(b1-4)GlcNAc
# In short: as §1
# [4] = target: Fuc(a1-2)Gal3S(b1-4)GlcNAc
# In short: as §1
# [5] = target: Fuc(a1-2)[Gal(a1-3)]Gal(b1-4)[Fuc(a1-3)]Glc
# In short: as §1
# [6] = target: Fuc(a1-2)[GalNAc(a1-3)]Gal(b1-4)GlcNAc(b1-3)GalNAc
# In short: as §1
# [7] = target: Fuc(a1-3)[3dGal(b1-4)]Glc
# In short: as §1
# [8] = target: Fuc(a1-3)[Gal(b1-4)]GlcNAc(b1-2)Man(a1-3)[Fuc(a1-3)[Gal(b1-4)]GlcNAc(b1-2)Man(a1-6)]Man(b1-4)GlcNAc(b1-4)GlcNAc
# In short: as §1
# [9] = target: Fuc(a1-3)[Gal(b1-4)]GlcNAc(b1-2)Man(a1-3)[Fuc(a1-3)[Gal(b1-4)]GlcNAc(b1-2)Man(a1-6)]Man(b1-4)GlcNAc(b1-4)[Fuc(a1-6)]GlcNAc
# In short: as §1
# [10] = target: Fuc(a1-3)[Gal3S(b1-4)]Glc
# In short: as §1
# Fuc(a1-6)GlcNAc = target: Fuc(a1-6)GlcNAc
# In short: as §1
# Gal(a1-2)Gal = target: Gal(a1-2)Gal
# In short: as §1
# [11] = target: Gal(a1-3)Gal(b1-4)GlcNAc(b1-2)Man
# In short: as §1
# Gal(b1-3)Gal(b1-4)GlcNAc = target: Gal(b1-3)Gal(b1-4)GlcNAc
# In short: as §1
# [12] = target: Gal(b1-3)GalNAc(a1-3)[Fuc(a1-2)]Gal(b1-4)Glc
# In short: as §1
# [13] = target: Gal(b1-3)GalNAc(a1-3)[Fuc(a1-2)]Gal(b1-4)GlcNAc
# In short: as §1
# Gal(b1-3)GalNAc(b1-3)Gal = target: Gal(b1-3)GalNAc(b1-3)Gal
# In short: as §1
# [14] = target: Gal(b1-3)GalNAc(b1-3)Gal(a1-4)Gal(b1-4)Glc
# In short: as §1
# [15] = target: Gal(b1-3)GalNAc(b1-4)Gal(b1-4)Glc
# In short: as §1
# [16] = target: Gal(b1-3)GalNAc(b1-4)Gal3S(b1-4)Glc
# In short: as §1
# [17] = target: Gal(b1-3)GalNAc(b1-4)[Neu5Ac(a2-3)]Gal(b1-4)Glc
# In short: as §1
# [18] = target: Gal(b1-3)GalNAc(b1-4)[Neu5Gc(a2-3)]Gal(b1-4)Glc
# In short: as §1
# [19] = target: Gal(b1-3)GlcNAc(b1-3)Gal(b1-4)Glc
# In short: as §1
# [20] = target: Gal(b1-3)[GlcNAc(b1-6)]GalNAc
# In short: as §1
# [21] = target: Gal(b1-4)GlcNAc(b1-2)Man(a1-3)[GlcNAc(b1-4)][Gal(b1-4)GlcNAc(b1-2)Man(a1-6)]Man(b1-4)GlcNAc(b1-4)GlcNAc
# In short: as §1
# [22] = target: Gal(b1-4)GlcNAc(b1-2)Man(a1-6)Man(b1-4)GlcNAc(b1-4)GlcNAc
# In short: as §1
# [23] = target: Gal(b1-4)GlcNAc(b1-2)[Gal(b1-4)GlcNAc(b1-4)]Man(a1-3)[Gal(b1-4)GlcNAc(b1-2)Man(a1-6)]Man(b1-4)GlcNAc(b1-4)GlcNAc
# In short: as §1
# [24] = target: Gal(b1-4)GlcNAc(b1-2)[Gal(b1-4)GlcNAc(b1-6)]Man(a1-6)[Gal(b1-4)GlcNAc(b1-2)Man(a1-3)]Man(b1-4)GlcNAc(b1-4)[Fuc(a1-6)]GlcNAc
# In short: as §1
# Gal(b1-4)GlcNAc(b1-3)Fuc = target: Gal(b1-4)GlcNAc(b1-3)Fuc
# In short: as §1
# [25] = target: Gal(b1-4)GlcNAc(b1-3)[Fuc(a1-3)GlcNAc(b1-6)]Gal(b1-4)Glc
# In short: as §1
# [26] = target: Gal(b1-4)GlcNAc(b1-3)[Gal(b1-4)GlcNAc(b1-6)]Gal(b1-4)GlcNAc
# In short: as §1
# [27] = target: Gal(b1-4)GlcNAc(b1-3)[Gal(b1-4)GlcNAc(b1-6)]Gal(b1-4)GlcNAc(b1-3)[Gal(b1-4)GlcNAc(b1-6)]Gal(b1-4)GlcNAc(b1-3)[Gal(b1-4)GlcNAc(b1-6)]Gal(b1-4)GlcNAc(b1-3)[Gal(b1-4)GlcNAc(b1-6)]Gal(b1-4)GlcNAc(b1-3)Gal(b1-4)Glc
# In short: as §1
# [28] = target: Gal(b1-4)GlcNAc(b1-6)[Gal(b1-3)]GalNAc
# In short: as §1
# [29] = target: Gal3S(b1-4)[Fuc(a1-3)]Glc
# In short: as §1
# Gal6S(b1-3)GlcNAc6S = target: Gal6S(b1-3)GlcNAc6S
# In short: as §1
# Gal6S(b1-4)Glc = target: Gal6S(b1-4)Glc
# In short: as §1
# [30] = target: GalNAc(b1-3)Gal(a1-4)Gal(b1-4)GlcNAc
# In short: as §1
# [31] = target: GalNAc(b1-4)Gal3S(b1-4)Glc
# In short: as §1
# Glc(a1-2)Glc = target: Glc(a1-2)Glc
# In short: as §1
binder,measurement,setting,value
B1,glycan array binding signal (z-score),[1],-0.127
same,glycan array binding signal (z-score),[2],-0.116
same,glycan array binding signal (z-score),[3],-0.144
same,glycan array binding signal (z-score),[4],-0.183
same,glycan array binding signal (z-score),[5],-0.09
same,glycan array binding signal (z-score),[6],-0.177
same,glycan array binding signal (z-score),[7],-0.195
same,glycan array binding signal (z-score),[8],-0.106
same,glycan array binding signal (z-score),[9],-0.162
same,glycan array binding signal (z-score),[10],-0.195
same,glycan array binding signal (z-score),Fuc(a1-6)GlcNAc,-0.195
same,glycan array binding signal (z-score),Gal(a1-2)Gal,-0.169
same,glycan array binding signal (z-score),[11],-0.115
same,glycan array binding signal (z-score),Gal(b1-3)Gal(b1-4)GlcNAc,-0.001
same,glycan array binding signal (z-score),[12],6
same,glycan array binding signal (z-score),[13],8.53
same,glycan array binding signal (z-score),Gal(b1-3)GalNAc(b1-3)Gal,5.33
same,glycan array binding signal (z-score),[14],3.33
same,glycan array binding signal (z-score),[15],7.85
same,glycan array binding signal (z-score),[16],9.11
same,glycan array binding signal (z-score),[17],3.91
same,glycan array binding signal (z-score),[18],4.74
same,glycan array binding signal (z-score),[19],0.203
same,glycan array binding signal (z-score),[20],3.79
same,glycan array binding signal (z-score),[21],-0.309
same,glycan array binding signal (z-score),[22],-0.171
same,glycan array binding signal (z-score),[23],-0.118
same,glycan array binding signal (z-score),[24],-0.186
same,glycan array binding signal (z-score),Gal(b1-4)GlcNAc(b1-3)Fuc,-0.195
same,glycan array binding signal (z-score),[25],-0.247
same,glycan array binding signal (z-score),[26],-0.153
same,glycan array binding signal (z-score),[27],4.16
same,glycan array binding signal (z-score),[28],5.42
same,glycan array binding signal (z-score),[29],-0.222
same,glycan array binding signal (z-score),Gal6S(b1-3)GlcNAc6S,-0.244
same,glycan array binding signal (z-score),Gal6S(b1-4)Glc,-0.174
same,glycan array binding signal (z-score),[30],-0.197
same,glycan array binding signal (z-score),[31],-0.195
same,glycan array binding signal (z-score),Glc(a1-2)Glc,-0.195
